# High-throughput results deposited in PubChem by several laboratories.
# Shown are actives, neighbours in structure and some others; about 2.8% of the full set was active somewhere.
# HSV augment – enhancers of HSV replication in host cells, fold increase, host cell viability; maximum fold increase; 220,000 compounds, 0.005% hits; AID 1956, 2009; HSV replication augmentation in cells; in the data active means maximum fold increase above about 1.5; tested in PC3 cells
# EP2 mod – EP2 receptor modulators, cAMP readout, primary screen, cell-based, HTRF cAMP, PGE2 stimulation. EP2-expressing cells, cAMP HTRF FRET, PGE2 co-stimulation. 260,000 compounds, 0.83% hits. AID 940, 2007. Prostaglandin E2 receptor EP2 subtype (Homo sapiens), P43116. induction, % at 25 µM;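 active means compounds whose cAMP rise, as percent of the full-agonist control response, exceeds 60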;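 further: rat C6 glioma line stably carrying human EP2 under a CMV promoter; the protocol text gives 20 µM as final concentration; 100% = response of wells given 1 µM PGE2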
# Furin inh – human furin inhibitors, primary screen, biochemical, fluorescence intensity; 220,000 compounds, 0.061% hits; inhibition, % at 20 µM or 30 µM; purified furin, fluorogenic substrate cleavage; P09958; AID 463115, 2010; in the data active means inhibition above about 25%
# NCF1 inh – p47phox/p22phox peptide binding inhibitors, primary screen, biochemical, uHTS, NADPH oxidase regulatory subunit | Neutrophil cytosol factor 1 (Homo sapiens), P14598 | fluorescence polarization, 2 h | inhibition, % at 24.7 µM | 220,000 compounds, 0.53% hits;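 active means inhibition above about 30%, limit read from the data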;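 further: 0% = p47phox with labelled peptide and 100% = labelled peptide alone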
# Wee1 stabilizer – Wee1 degradation inhibitors, primary screen, cell-based, HeLa, Wee1K328M-luciferase, luminescence; 220,000 compounds, 1.2% hits; AID 1321, 2008; reporter increase, % at 5 µM; HeLa Luc-Wee1K328M stability; 100% = proteasome inhibitor MG132 effect;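 active means activation above the mean of all tested compounds plus 3 SD, set per screening run, cut at about 8.8% in these data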;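 further: cells exposed to compound for 20 h before luminescence read; 0% = DMSO alone and 100% = MG132 at 30 µM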
# Target sequence (P30291 whole entry K328M): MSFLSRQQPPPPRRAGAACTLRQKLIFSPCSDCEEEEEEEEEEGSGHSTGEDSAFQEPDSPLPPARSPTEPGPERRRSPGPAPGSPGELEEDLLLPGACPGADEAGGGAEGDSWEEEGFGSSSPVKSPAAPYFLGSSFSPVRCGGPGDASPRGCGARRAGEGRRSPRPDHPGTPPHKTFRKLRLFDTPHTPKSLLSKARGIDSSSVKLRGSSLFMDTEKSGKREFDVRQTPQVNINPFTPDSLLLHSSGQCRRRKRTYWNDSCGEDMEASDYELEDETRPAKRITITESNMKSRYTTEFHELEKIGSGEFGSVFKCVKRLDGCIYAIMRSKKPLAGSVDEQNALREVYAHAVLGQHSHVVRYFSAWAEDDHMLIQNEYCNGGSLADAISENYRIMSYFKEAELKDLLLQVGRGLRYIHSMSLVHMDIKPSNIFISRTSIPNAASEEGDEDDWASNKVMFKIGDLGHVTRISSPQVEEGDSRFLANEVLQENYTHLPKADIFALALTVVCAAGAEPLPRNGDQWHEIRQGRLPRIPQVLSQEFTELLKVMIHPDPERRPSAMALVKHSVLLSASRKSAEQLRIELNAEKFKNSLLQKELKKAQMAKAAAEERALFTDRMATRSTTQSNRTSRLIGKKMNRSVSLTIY
# EP2 antag – human EP2 receptor antagonists, primary screen, TR-FRET cAMP, C6 glioma cells | Prostaglandin E2 receptor EP2 subtype (Homo sapiens), P43116 | C6 glioma cells expressing human EP2; cells stimulated with saturating PGE2 | inhibition, % at 25 µM | 260,000 compounds, 0.52% hits;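 active means percent inhibition above 40 after rounding to a whole number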;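 further: rat C6 glioma host cells with rolipram phosphodiesterase inhibitor present; the protocol text gives 20 µM as final concentration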
# EP2 cAMP induct – cAMP induction in EP2, EP4, beta2-AR and parental cells, confirmation, counter-screen for EP2 modulator project, cell-based, five parallel assays, C6 glioma, HEK293 | cAMP HTRF induction; plus low (about EC15) PGE2 agonist | 1,300 compounds, 47% hits | shares compounds with EP2 mod | calls only at 20 µM (by protocol);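 active means cAMP induction above 50% in the main assay while under 30% in all four parallel counter assays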;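 further: rat C6 glioma cells stably expressing human EP2 receptor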
# * = called active by the depositor; i = inactive; . = not tested or not shown; + = active, no number.
SMILES,HSV augment,EP2 mod,Furin inh,NCF1 inh,Wee1 stabilizer,EP2 antag,EP2 cAMP induct
Cc1cc(C)c2[nH]c(=O)c(CN(CCCO)Cc3nnnn3Cc3ccccc3)cc2c1,.,-26.5,.,.,.,22.5,.
CCc1nc(SCC(=O)c2ccc3c(c2)OCCO3)c2ccccc2n1,i,-50.0,-23.3,-14.4,3.5,14.0,.
CCOC(=O)CCN(Cc1sccc1C)S(=O)(=O)c1ccc(F)cc1,i,81.4*,-14.9,-2.9,-0.5,2.0,i
O=C(CNC(=O)c1cccs1)NCC(=O)OCc1cccc2ccccc12,.,-86.0,.,.,.,8.5,.
CCc1c(-c2n[nH]c(=S)n2Cc2ccccc2)csc1C,i,50.9,-12.2,3.0,-3.1,6.2,i
O=C1C2C(c3ccccc3)C=CC(c3ccccc3)C2C(=O)N1c1ccncc1 (centres undefined),i,64.9*,-6.9,-8.5,-1.0,1.1,i
CC(C)c1nc(SCc2c(F)cccc2Cl)c2c(=O)n(C)c(=O)n(C)c2n1,i,80.1*,-20.2,-6.1,-1.4,10.5,+
Cc1ccc2nc(-c3ccccn3)c(Nc3ccccc3C)n2c1,i,67.4*,2.8,-8.1,-3.0,9.7,i
CCOc1ccccc1NC(=O)CSc1nnc(-c2cccnc2)n1Cc1ccco1,.,14.8,.,.,.,9.7,.
CCN1CC2=C(OC(N)=C(C#N)C2c2ccccc2)/C(=C\c2ccccc2)C1 (centres undefined),i,6.2,-15.1,-10.6,-0.1,16.6,.
N#Cc1c(NC(=O)CSc2n[nH]c(Cc3ccccc3)n2)oc(-c2ccccc2)c1-c1ccccc1,i,77.2*,-27.5,-18.6,-0.8,5.6,i
COC(=O)c1ccc(/C=N/NC(=O)c2ccccc2Cl)cc1,i,-48.1,-8.7,-12.1,0.9,6.1,.
Cc1nc(CC(=O)c2ccc(O)cc2O)cs1,i,3.2,-25.7,3.6,0.6,5.7,.
CCCCc1nc(SCCOC)c2c(=O)n(C)c(=O)n(C)c2n1,i,59.0,-19.5,-1.6,1.1,5.8,i
CC(Sc1nc2ccccc2n1C)C(=O)NC(c1ccccc1)c1ccccc1 (centres undefined),i,72.1*,-10.3,6.3,1.5,4.1,+
Cc1c(NC(=O)Nc2ccccc2Cl)c(=O)n(-c2ccccc2)n1C,i,23.5,-25.5,-2.7,-0.7,5.5,.
Cc1ccc(-c2onc3ccc(C=O)cc23)cc1,i,28.6,-16.3,-22.1,-0.8,25.7,.
CCN(CC)c1nc(C#N)nc(N(CC)CC)n1,.,65.1*,-12.8,-5.8,-3.6,.,i
N#Cc1c(-c2ccco2)nc(SCc2ccc(F)cc2)[nH]c1=O,i,75.3*,-19.5,-13.4,-0.6,.,i
Cc1ccccc1Nc1ncnc2ccccc12,.,-22.7,.,.,.,9.3,.
COC(=O)c1cc2ccsc2n1Cc1cccc(F)c1,i,66.6*,-5.5,-11.0,4.6,8.3,+
Cn1c(N2CCC(C(=O)NC3CCc4ccccc43)CC2)nc2ccccc21 (centres undefined),.,-59.2,.,.,.,9.4,.
Cc1ccnc(NC(=O)c2cc(-n3cnnc3)ccc2Cl)c1,i,8.8,-23.1,-15.2,1.1,5.4,.
CCOc1ccc(C(C)=O)cc1CC(C(N)=O)C(N)=O,.,68.8*,-22.0,-3.3,0.3,.,i
CCN(CC)CCNC(=O)/C(=N\O)c1ccccn1,i,15.4,-10.5,5.0,-2.2,3.9,.
SMILES,HSV augment,EP2 mod,Furin inh,NCF1 inh,Wee1 stabilizer,EP2 antag,EP2 cAMP induct
Oc1ccc(/C=N/N2CCN(C3c4ccccc4-c4ccccc43)CC2)c(O)c1,i,66.2*,-10.5,-4.5,5.1,6.2,i
CC(C)n1c2ccccc2c2nnc(SCC(=O)Nc3ccccc3C(=O)O)nc21,i,72.7*,-15.7,-3.9,2.3,11.7,i
CC(=O)Nc1ccc(C2=NN(c3ccccc3)C(c3cccs3)C2)cc1 (centres undefined),i,75.8*,-22.9,-9.6,-1.8,11.2,i
CN(C)S(=O)(=O)c1ccc(N=Cc2c(O)n(-c3ccc(Cl)cc3)c(=O)[nH]c2=O)cc1,.,-6.4,.,.,.,8.8,.
COC(=O)C1CCN(C(=O)CSc2nc3ccc(OC)cc3[nH]2)CC1,i,24.2,-21.2,10.4,-1.8,8.4,.
COc1ccc(-n2c(SCC(=O)N3CCCC(C)C3)nnc2-c2ccccn2)cc1 (centres undefined),.,-9.3,.,.,.,7.0,.
Cc1ccc(S(=O)(=O)c2c(C)cc(C)nc2N2CCCCC2)cc1,i,69.6*,-10.3,-10.6,0.9,7.9,+
O=C(Cn1nc(-c2ccoc2)oc1=O)N1CCCCC1,.,10.6,.,.,.,6.0,.
COc1ccc(Cn2nnnc2C(c2cc3cc4c(cc3[nH]c2=O)OCO4)N2CCCC(C)C2)cc1 (centres undefined),.,31.4,.,.,.,8.8,.
CCOc1ccc(OCC)c(NC(=O)CN2CCN(c3ccc(C)cc3C)CC2)c1,.,78.6*,-5.3,-8.7,-0.9,.,+
O=C(O)CCCCCCCCCCCc1ccccc1,i,77.8*,-18.0,-12.2,-1.2,9.6,+
CCc1ccc(-c2nc(-c3ccncc3)no2)cc1,i,42.3,-23.2,-7.9,5.6,11.6,.
CCc1ccc2[nH]c(=O)c(CN(CCN(C)C)C(=S)Nc3ccccc3)cc2c1,.,-57.5,.,.,.,17.2,.
Cc1ccc(CN(CCCn2ccnc2)Cc2ccc(-n3ccnc3C)cc2)o1,.,-0.2,.,.,.,3.1,.
COC(=O)C1=C(C)N(CC2CCCO2)C(=O)/C1=C\c1cccc(OC)c1O (centres undefined),.,-62.9,.,.,.,13.3,.
CCc1nc(SCC(=O)Nc2ccccc2OC)c2ccccc2n1,.,-0.4,.,.,.,9.3,.
Nc1ccc(N2CCN(c3cccc(Cl)c3)CC2)cc1,i,-4.9,-17.3,3.7,0.6,12.3,.
C1=C(c2ccccc2)Nc2ccccc2N=C1c1ccccc1,i,66.2*,-7.9,6.0,2.2,2.7,+
O=C(O)/C=C/C(O)c1ccc(Cl)cc1 (centres undefined),.,79.3*,.,.,.,13.2,i
Cn1nc(-c2ccccc2)c(-c2nc(-c3cccc(C(F)(F)F)c3)no2)c1Cl,i,51.2,-19.0,-6.6,1.2,9.5,i
Cc1ccccc1Nc1c(-c2ccccn2)nc2ccccn12,i,65.9*,-12.6,4.7,0.7,8.6,i
CCOC(=O)c1c(NC(=O)CC(C)C)sc(C(C)=O)c1C,i,52.0,-14.6,3.2,-0.7,5.7,i
